# Assay results taken from the supplement of paper PMC6522484.
# Structures can show the parent of a compound that is named as a salt. ± gives the standard deviation of the averaged measurements.
# System: HCT116
# Experiment: TCF/Wnt firefly luciferase reporter signal relative to plate median (fraction of plate median); higher = higher Wnt reporter signal
# Conditions: 10 µM; treatment time 24 h; reporter: TCF4/Wnt
# Procedure, shortened: (§1)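 Each value averages two independent replicates in which the well signal was normalised to the plate median (webcellHTS2, additive, without log transformation). The signal was firefly luciferase or CellTiterGlo luminescence, read on parallel plates with a Tecan F500. The cells were colorectal cancer lines with stable lentiviral TCF/Wnt firefly luciferase reporters in 384-well plates, dosed 24 h after seeding with kinase inhibitor library compounds at a final 10 µM for 24 h.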
row,Structure (SMILES),TCF/Wnt firefly luciferase reporter signal
1,Cc1c(NC(=O)OC[C@@H]2COCCN2)cn2ncnc(Nc3ccc4c(cnn4Cc4cccc(F)c4)c3)c12,1.01 ± 0.036
2,CCCS(=O)(=O)Nc1ccc(F)c(C(=O)c2c[nH]c3ncc(-c4ccc(Cl)cc4)cc23)c1F [Vemurafenib (PLX4032)],1.155 ± 0.0071
3,COc1ccc(-c2cc3c(C)nc(N)nc3n([C@H]3CC[C@H](OCCO)CC3)c2=O)cn1,0.591 ± 0.039

# System: SW480
# Experiment: as above
# Conditions: 10 µM; treatment time 24 h; reporter: 7TFP
# Procedure, shortened: as §1
row,Structure (SMILES),TCF/Wnt firefly luciferase reporter signal
1,OCCn1cc(-c2ccc3c(c2)CC/C3=N\O)c(-c2ccncc2)n1,1.7 ± 0.092
2,Cn1cc(-c2ccc3ncc(Cc4ccc5ncccc5c4)n3n2)cn1,0.587 ± 0.28
3,CNC(=O)c1cccc(-c2ccc3c(N4CCOC[C@@H]4C)nc(N4CCOC[C@@H]4C)nc3n2)c1,0.629 ± 0.35
4,CC(C)(C)Cn1c(N)nc2ccc(-c3[nH]c(C(C)(C)C)nc3-c3ccc(F)cc3)nc21,1.36 ± 0.014
5,C[C@]1(O)C[C@@H](c2nc(-c3ccc4ccc(-c5ccccc5)nc4c3)c3c(N)nccn32)C1 [Linsitinib (OSI-906)],1.27 ± 0.057
6,CCN(CC)CCNC(=O)c1c(C)[nH]c(/C=C2\C(=O)Nc3ccc(F)cc32)c1C [Sunitinib Malate (Sutent)],1.14 ± 0.21
7,COc1cc(Nc2ncc(F)c(Nc3ccc4c(n3)N(COP(=O)(O)O)C(=O)C(C)(C)O4)n2)cc(OC)c1OC,0.588 ± 0.28
8,Cc1cc(C(C)Nc2ccccc2)c2nc(N3CCOCC3)cc(=O)n2c1 (stereo not given),0.679 ± 0.3
9,Cn1cc(-c2ccc3nnc(Sc4ccc5ncccc5c4)n3n2)cn1,1.02 ± 0.052
10,N#Cc1c(O)c2c(-c3ccc(-c4ccccc4O)cc3)csc2[nH]c1=O,0.976 ± 0.16
11,C#Cc1cccc(Nc2ncnc3cc(OCCOC)c(OCCOC)cc23)c1 [Erlotinib HCl],0.868 ± 0.3
12,N#CC(=C(/N)Sc1ccccc1N)/C(C#N)=C(\N)Sc1ccccc1N,1.59 ± 0.16
13,Nc1cccc(-c2cc3c(Oc4cccc(O)c4)ncnc3[nH]2)c1,0.966 ± 0.04
14,CCOc1cc2ncc(C#N)c(Nc3ccc(F)c(Cl)c3)c2cc1NC(=O)/C=C/CN(C)C [Pelitinib (EKB-569)],1.08 ± 0.021
15,Cc1cc(Nc2cc(CN3CCOCC3)c3nc(C)c(Cc4ccc(Cl)cc4F)n3n2)n[nH]1,0.861 ± 0.05
16,"CC[C@H](CO)Nc1nc(NCc2ccccc2)c2ncn(C(C)C)c2n1 [Roscovitine (Seliciclib, CYC202)]",1.02 ± 0.028
17,CO[C@H]1C[C@@H]2CC[C@@H](C)[C@@](O)(O2)C(=O)C(=O)N2CCCC[C@H]2C(=O)O[C@H]([C@H](C)C[C@@H]2CC[C@@H](OP(C)(C)=O)[C@H](OC)C2)CC(=O)[C@H](C)/C=C(\C)[C@@H](O)[C@@H](OC)C(=O)[C@H](C)C[C@H](C)/C=C/C=C/C=C/1C [Deforolimus (Ridaforolimus)],1.11 ± 0.39
18,O=C1NC(=O)[C@@H](c2cn3c4c(cccc24)CCC3)[C@@H]1c1c[nH]c2ccccc12 [ARQ 197 (Tivantinib)],0.701 ± 0.043
19,COc1cccc2cc(-c3nc([C@H]4CC[C@H](C(=O)O)CC4)n4ncnc(N)c34)[nH]c12,0.83 ± 0.069
20,CO[C@H]1C[C@@H]2CC[C@@H](C)[C@@](O)(O2)C(=O)C(=O)N2CCCC[C@H]2C(=O)O[C@H]([C@H](C)C[C@@H]2CC[C@@H](OC(=O)C(C)(CO)CO)[C@H](OC)C2)CC(=O)[C@H](C)/C=C(\C)[C@@H](O)[C@@H](OC)C(=O)[C@H](C)C[C@H](C)/C=C/C=C/C=C/1C [Temsirolimus (Torisel)],0.951 ± 0.11
21,CC(C)(O)CC(=O)NCCn1ccc2ncnc(Nc3ccc(Oc4cccc(C(F)(F)F)c4)c(Cl)c3)c21,0.879 ± 0.5
22,CCCS(=O)(=O)Nc1ccc(F)c(C(=O)c2c[nH]c3ncc(Cl)cc23)c1F,0.786 ± 0.067
23,O=C(O)c1ccc2c(c1)nc(Nc1cccc(Cl)c1)c1ccncc12 [cx-4945 (Silmitasertib)],0.612 ± 0.1
24,COc1cc2c(Oc3ccc(NC(=O)C4(C(=O)Nc5ccc(F)cc5)CC4)cc3F)ccnc2cc1OCCCN1CCOCC1,0.838 ± 0.4
25,CN(C)CCOc1ccc(-c2nc(-c3ccncc3)c(-c3ccc4c(c3)CC/C4=N\O)[nH]2)cc1,1.27 ± 0.33
26,COc1cc2nccc(Oc3ccc(NC(=O)C4(C(=O)Nc5ccc(F)cc5)CC4)cc3)c2cc1OC [XL-184 free base (Cabozantinib)],1.03 ± 0.1
27,CN1CC[C@H](c2c(O)cc(O)c3c(=O)cc(-c4ccccc4Cl)oc23)[C@H](O)C1 [Flavopiridol hydrochloride],0.869 ± 0.0099
